This is part of a sample that, as a whole, favours compounds with a hit. Of some 83,000 tested, about 20% had one in any assay.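 Testing used 96-well plates and a 48-hour single-concentration exposure. Example: -40 means 40% of the starting cells died.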 Unmarked numbers belong to inactive results. Activity calls are given as the source filed them. The calls were made as follows: active = growth percent below 10; inactive = the rest.

One experiment relates to RXF 393 renal. As to the kind of experiment: NCI-60 one-dose screen, 48 h (100 = growth as untreated, 0 = no growth, -100 = all killed). To be noted: 10 µM unless noted.
Consider `COc1ccc(/C=C2\SC(=Nc3ccccc3)NC2=O)cc1`, for which the growth was -95.5% (active).

As for `O=C(NC(=S)Nc1cccc(NC(=S)NC(=O)c2ccccc2)c1)c1ccccc1`, the growth was 85.4%.

For the compound `Nc1nc(Nc2cccc(F)c2)nc2ccccc12`, the growth was 42%.

With `COc1cc(OC)cc(N2C(=O)N(Cc3ccc(C(C)(C)C)cc3)c3ccccc3S2(=O)=O)c1`, the growth was 60.2%.

For the compound `O=CCCCC(O)C=O` (stereo not given), the growth was 102%.

For the compound `COc1ccc(-c2nsc3c2NC(=O)CC3c2ccsc2)cc1` (stereo not given), the growth is 18%.

In the case of `FC(F)(F)c1cccc(Nc2nc(-c3ccccc3)nc3ncccc23)c1`, the growth was -13.6% (active).

As to `O=Nc1c(O)ccc2ccccc12.O=Nc1c(O)ccc2ccccc12.O=Nc1c([O-])ccc2ccccc12.[Fe+3]`, the growth is 110%.

In the case of `CC(C)(C)c1ccc(C2CC(=O)C3=C(C2)Nc2ccccc2N(C(=O)c2ccccc2Cl)C3c2ccc(F)cc2)cc1` (stereo not given), the growth is -3.26% (active).

Take `CN1CCN(c2nc(Nc3ccc(O)cc3)nc3ccccc23)CC1`: the growth was 77.3%.

Regarding `CCCC(=O)CC(C)=O.CCCC(=O)CC(C)=O.[Cu]`, the growth was 122%.

For `COc1ccc(/C=C2\N=C(c3ccccc3)N(c3ccc(-c4nc5ccc(C)cc5s4)cc3)C2=O)cc1`, the growth is 99%.

`CCOC(=O)c1c(Cl)c2c(n1Cc1ccccc1)-c1oncc1CCC2`: the growth was 64.3%.

Take `CCN(CC)c1cc(C)c2cc(NC(=O)c3cccc(OC)c3)ccc2n1`: the growth is 51.3%.

As for `CCOc1ccccc1CN1CCc2nc3cc(C(C)(C)C)[nH]n3c(=O)c2C1`, the growth was 93.5%.

In the case of `CC(=O)n1cc(-c2c[nH]c3ccccc23)c(-c2ccc(Cl)cc2)n1`, the growth is 80.6%.

For `COc1cc(C#N)cc2[nH]c(=O)oc12`, the growth is 128%.

A further experiment relates to SF-268 CNS. Described as above. To be noted: 10 µM unless noted.
For `OC(c1ccccc1)c1nnc(SCc2ccccc2)n1Cc1ccccc1` (stereo not given), the growth was 94.2%.

For the compound `COc1ccc(/C=C2\SC(=Nc3ccccc3)NC2=O)cc1`, the growth is -82.5% (active).

As for `COc1ccc(-n2c(C(O)c3ccccc3)nn(CN3CCOCC3)c2=S)cc1` (stereo not given), the growth is 103%.

Consider `CN(O)c1nc(N(C)O)nc(N2CCOCC2)n1`, for which the growth is 29.3%.

For `O=C(NC(=S)Nc1cccc(NC(=S)NC(=O)c2ccccc2)c1)c1ccccc1`, the growth was 56.1%.

`Cn1c2c(c(=O)[nH]c1=O)NC1=C(C(=O)c3ccccc31)C1(C=C(O)c3ccccc31)N2` (stereo not given): the growth is 103%.

`Nc1nc(Nc2cccc(F)c2)nc2ccccc12`: the growth is 77.3%.

As for `COc1cc(OC)cc(N2C(=O)N(Cc3ccc(C(C)(C)C)cc3)c3ccccc3S2(=O)=O)c1`, the growth is 89%.

Take `CC/C=C\C[C@H](O)C/C=C1/C(=O)C=C[C@@H]1C/C=C\CCCC(=O)OCCS(=O)(=O)c1ccccc1`: the growth is 42.6%.

For `COc1ccc(C2Nc3ncnc(N)c3N=C3c4ccccc4C(=O)C32)cc1` (stereo not given), the growth is 84%.

In the case of `O=CCCCC(O)C=O` (stereo not given), the growth was 106%.

For `COC(=O)/C(=C\c1c(-c2ccccc2)[nH]c2ccccc12)S(C)(=O)=O`, the growth is 26.8%.

With `COc1ccc(-c2nsc3c2NC(=O)CC3c2ccsc2)cc1` (stereo not given), the growth was 47.1%.

Consider `FC(F)(F)c1cccc(Nc2nc(-c3ccccc3)nc3ncccc23)c1`, for which the growth was 13.3%.

With `COC(=O)/C(=C\c1c(C)[nH]c2ccccc12)S(=O)(=O)c1ccccc1`, the growth was 2.87% (active).

`O=Nc1c(O)ccc2ccccc12.O=Nc1c(O)ccc2ccccc12.O=Nc1c([O-])ccc2ccccc12.[Fe+3]`: the growth was 106%.

For the compound `COc1cccc(C(=O)Cn2cc(/C=C(\C#N)S(=O)(=O)c3ccccc3)c3ccccc32)c1`, the growth is 93.7%.

Regarding `CC(=O)O[C@@H]1/C=C/C(=O)N[C@@H](C)CCC/C=C/[C@@H]2CCC[C@H]21`, the growth was 104%.

In the case of `CC(C)(C)c1ccc(C2CC(=O)C3=C(C2)Nc2ccccc2N(C(=O)c2ccccc2Cl)C3c2ccc(F)cc2)cc1` (stereo not given), the growth was 10.3%.

Turning to `O=C1/C=C/[C@@H](O)[C@@H]2C[C@@H](O)C[C@H]2/C=C/CCCCO1`, the growth was 11.7%.

On to `CN1CCN(c2nc(Nc3ccc(O)cc3)nc3ccccc23)CC1`, for which the growth is 52.5%.

For the compound `O=C(NN1C(=O)CSC1c1ccc(Cl)cc1)c1[nH]c2ccc(F)cc2c1-c1ccccc1` (stereo not given), the growth is 65.1%.

In the case of `CSc1nc2c(c(=O)n1C)N=C1c3ccccc3C(=O)C1C(c1ccccc1)N2` (stereo not given), the growth is 81.7%.

In the case of `N#C/C(=C\c1c(-c2ccccc2)[nH]c2ccccc12)S(=O)(=O)c1ccccc1`, the growth is 53%.

With `O=C(Nc1ccc(Cl)cc1)c1cc2ccccc2cc1OP(=O)(O)O`, the growth was 32%.

In the case of `COc1ccc(/C=C2\N=C(c3ccccc3)N(c3ccc(-c4nc5ccc(C)cc5s4)cc3)C2=O)cc1`, the growth was 61.1%.

With `CSc1nc2c(c(=O)[nH]1)N=C1c3ccccc3C(=O)C1C(c1ccccc1)N2` (stereo not given), the growth is 47.9%.

`CCOC(=O)c1c(Cl)c2c(n1Cc1ccccc1)-c1oncc1CCC2`: the growth is 86.7%.

`COc1cc([C@@H]2NC(=O)NC(C)=C2C(=O)Nc2nc(-c3ccc(Cl)cc3)cs2)ccc1O`: the growth was 94%.

With `N#C/C(=C\c1c(-c2ccccc2)[nH]c2ccccc12)C(=O)c1ccccc1`, the growth is 53.6%.

As for `CCN(CC)c1cc(C)c2cc(NC(=O)c3cccc(OC)c3)ccc2n1`, the growth is 63.2%.

Consider `COc1nc2c(c(=O)n1C)N=C1c3ccccc3C(=O)C1C(c1ccccc1)N2` (stereo not given), for which the growth is 85.3%.

Regarding `CCOc1ccccc1CN1CCc2nc3cc(C(C)(C)C)[nH]n3c(=O)c2C1`, the growth is 105%.

Turning to `COc1ccc(-n2c(C(O)c3ccccc3)n[nH]c2=S)cc1` (stereo not given), the growth is 95.9%.

Consider `CC(=O)n1cc(-c2c[nH]c3ccccc23)c(-c2ccc(Cl)cc2)n1`, for which the growth was 86.5%.

For the compound `N#CC(C#N)=Cc1c(-c2ccccc2)[nH]c2ccccc12`, the growth is 44.6%.

In the case of `Nc1ccc(C2c3ccccc3Oc3ccccc32)cc1`, the growth was 102%.

Turning to `COc1cc(C#N)cc2[nH]c(=O)oc12`, the growth is 100%.

The values above are taken from PubChem BioAssay (NCI).
